Sampled rows, rich in hits. Any-hit rate of the full collection: about 3.6%.
TDP-43 yeast inh – inhibitors of TDP-43 toxicity in yeast; 1.8% of 410,000 active; Potency, µM (titrated, usually from 46.1 µM), for the others: top-dose growth rescue (activation), most hits filed as activators; TDP-43 expressing yeast growth rescue, BacTiter-Glo, 24 h; AID 652104; note: % of control where 0% means no effect; nearly all actives have a fitted effect of over 50% in size
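Growth rescue of TDP-43-toxic yeast measured as ATP luminescence (BacTiter-Glo). Cells grown to mid-log in raffinose, induced in galactose at OD600=0.02, exposed to compound 24 hr at 30 deg C.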
ClpP mod – qHTS Assay for Activators of ClpP. ATP-dependent Clp protease proteolytic subunit (Bacillus subtilis (strain 168)), P80244. purified B. subtilis ClpP, FRET peptide cleavage, 20 min. Potency, µM (top dose mostly 57.5 µM), for inactives: at the top dose activity change, negative = active. 1.9% of 340,000 active; active = well fitted falling curve with a large enough effect; inconclusive = small, poorly fitted or top-dose-only effect; inactive = no such curve, though single readings can be large or run the other way; note: the source files actives as falling curves though it sought activators and does not explain the sign; nearly all actives have a fitted effect of over 65% in size
Target sequence (P80244 whole entry, looked up): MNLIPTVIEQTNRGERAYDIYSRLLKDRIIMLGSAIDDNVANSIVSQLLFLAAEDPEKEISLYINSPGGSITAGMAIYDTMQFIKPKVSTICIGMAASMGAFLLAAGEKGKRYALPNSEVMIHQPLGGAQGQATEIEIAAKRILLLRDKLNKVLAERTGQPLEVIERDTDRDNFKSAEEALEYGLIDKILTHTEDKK
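FRET quenching reversal measured ClpP activation: 10 microg/mL B. subtilis ClpP at pH 8 with the FRET-FV decapeptide, read at 430 nm after 320 nm excitation. The 20-min minus 0-min signal was scaled between DMSO/no-enzyme wells and ADEP (5.8 microM final).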
Mm-Cpn inhibitor – inhibitors of Methanococcus maripaludis chaperonin TRiC (MmCpn) | AID 504842 | 0.031% of 330,000 active | purified Mm-Cpn ATPase, ADP Transcreener TR-FRET | Potency, µM (titrated, usually from 76.9 µM), for inactives: at the highest dose activity, negative = inhibition, usual class: inhibitors; note: % is set by controls: 0 for no effect and ±100 for the full control effect; nearly all actives have a fitted effect of over 80% in size
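Eu-cryptate anti-ADP/ADP-d2 competition gives a ratio inversely related to ADP. Enzyme at 25 nM was pre-exposed to compound for 10 min, then given 10 uM ATP for 30 min, 37°C throughout.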
aSyn yeast inh – alpha-synuclein toxicity inhibition in yeast; Yeast expressing alpha-synuclein, growth rescue, BacTiter-Glo, 24 h; Potency, µM (highest dose often 46.1 µM), inactives show top-dose growth rescue (activation), usual class: activators; AID 652106; 0.14% of 370,000 active; note: % of control where 0% means no effect; nearly all actives have a fitted effect of over 65% in size
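Rescue of yeast growth: cells expressing toxic alpha-synuclein, induced in galactose at OD600 0.02, incubated with compound 24 h at 30 C. ATP luminescence quantified growth; inhibitors of toxicity appear as activators.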
FUS yeast rescue – suppressors of FUS proteinopathy in yeast; S. cerevisiae FUS-expressing, growth rescue, OD600, 24 h; Potency, µM (titrated, usually from 76.6 µM), usual class: activators; 0.24% of 390,000 active; AID 1347120;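 note: plate controls were DMSO vehicle for no effect and reference control for full effect; nearly all actives have a fitted effect of over 55% in size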
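Compound concentration series was pinned onto galactose-induced FUS-expressing yeast seeded at OD 0.005. Plates sat 24hr at 30C; absorbance at 600 nm gave growth. DMSO served as background control.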
Abeta rescue – A-beta toxicity reversal in yeast; yeast expressing A-beta42, growth rescue, OD600, 48 h; response scale: 0% DMSO, 100% iron-clioquinol control; Potency, µM (titrated, usually from 46.1 µM), hits mostly activators; 0.063% of 410,000 active; AID 1347071; note: nearly all actives have a fitted effect of over 55% in size
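Yeast growth medium received pinned compounds, then yeast cells expressing toxic A-beta were added; plates incubated at 30 C for 48 hr. Growth read as absorbance at 600 nm, normalized to DMSO and equimolar FeCl3 plus clioquinol controls.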
Starred values were filed as active, the others as inactive; i = inactive; ? = inconclusive; . = not tested or not shown; [ ] = another dose, or the depositor's remark. Unless noted, calls come from the whole dose curve; as a rule, active = well fitted curve in the direction sought with a large enough effect; inconclusive = small, poorly fitted or top-dose-only effect, or another doubt; inactive = no such curve, though single readings can be large; an effect the other way counts as inactive or inconclusive. Potency is the fitted concentration of half-maximal effect.

SMILES	TDP-43 yeast inh	ClpP mod	Mm-Cpn inhibitor	aSyn yeast inh	FUS yeast rescue	Abeta rescue
O=C1c2ccccc2S(=O)(=O)c2cc(N3CCN(C(=O)c4ccccc4)CC3)ccc21	14%	-2%	.	1%	i	i
O=C(Cc1cccs1)Nc1cccc(-c2nc3cc4ccccc4cc3[nH]2)c1	-13%	28µM*	-10%	-15%	i	i
CCN(CC)S(=O)(=O)c1ccc(C(=O)Nc2nc3c(Cl)cc(Cl)cc3s2)cc1	0%	-29%	.	9%	i	i
CCN(CC)CCCN(Cc1cc2cc(OC)c(OC)cc2[nH]c1=O)C(=O)Nc1ccccc1	7%	32µM*	1%	-4%	i	i
Clc1cccc(-c2nc3ccc(Cl)cn3c2Cc2ccsc2)c1	?	-1%	.	0%	i	i
COc1ccc2oc(C)c(C(N)=O)c2c1	-11%	-1%	0%	-9%	i	i
CCc1ccc(NC(=O)CSC2=Nc3ccccc3C3=NC(CC(=O)NCc4ccc5c(c4)OCO5)C(=O)N23)cc1 (centres undefined)	1%	-5%	.	.	?	i
Cc1c(-c2ccc(Cl)cc2)c(=O)oc2c(CN3CCOCC3)c(O)ccc12	31%	4%	.	.	i	i
Cc1ccc(-n2c(SCc3ccccc3F)nc3[nH]ncc3c2=O)cc1Cl	18%	2%	.	.	?	i
OC(CNCc1ccco1)COc1ccccc1 (centres undefined)	-17%	14µM*	1%	-11%	.	i
Cc1cc(Nc2nc3ccccc3c3nnc(C)n23)ccc1Br	18%	-8%	.	.	i	i
Nc1ccccc1C(=O)NC(=O)Nc1ccc(Oc2ncc(Br)cn2)c(Cl)c1	12%	22µM*	.	-1%	.	i
Cc1ccc(-c2cc(-c3ccc(C)o3)nc(N)c2C#N)cc1	2%	22µM*	-2%	-63%	?	i
O=C(Nc1ccc(F)cc1)c1cccc(N2CCCS2(=O)=O)c1	7%	-1%	.	.	i	i
CCCN(CCC)C(=O)CSc1c2c(nc3ccc(Cl)cc13)CCCC2	20µM*	0%	.	.	i	i
COc1ccc(C(=O)Nc2ccccc2-c2nc3ccccc3s2)c(OC)c1	?	?	.	.	i	i
COCc1cc(C)nc2sc(C(=O)N3CCCC3)c(N)c12	-3%	0%	-3%	-3%	i	i
CCOC(=O)C1CCCN(C(=O)c2sc3nc(-c4ccc(OC)cc4)cn3c2C)C1 (centres undefined)	11µM*	1%	-13%	.	?	i
CCOC(=O)C1=C(O)c2ccccc2C(=O)/C1=C\c1ccc(C)cc1	3.2µM*	0%	0%	-76%	.	i
COC(=O)[C@@]12CCCCN1[C@H](c1ccc(-c3ccc(F)cc3)c(OC)c1)[C@@H]1C(=O)N(C)C(=O)[C@@H]12	16µM*	-13%	-1%	?	i	i
CCOc1ccc(CNC(=O)c2cnc3sc(N(CC)CC)nn3c2=O)cc1OC	16%	32µM*	.	.	i	i
CCCOc1ccc(-c2nnc(-c3ccco3)o2)cc1	?	40µM*	1%	-2%	i	i
c1ccc(-c2nc(-n3nc4ccccc4n3)nc3ccccc23)cc1	9%	35µM*	0%	1%	i	i
COc1ccc(CCNC(=O)CC(=O)N/N=C/c2ccc(C(=O)O)cc2)cc1OC	-21%	14µM*	1%	-10%	i	i
COc1ccc(N2CCN(C(=O)c3ccccc3NS(=O)(=O)c3ccc(C)cc3)CC2)cc1	?	13µM*	0%	19%	.	i
SMILES	TDP-43 yeast inh	ClpP mod	Mm-Cpn inhibitor	aSyn yeast inh	FUS yeast rescue	Abeta rescue
Cc1c(-c2nnc(SCC(=O)Nc3ccc(Cl)cc3)o2)nnn1-c1ccc(F)cc1	13%	0%	.	.	i	i
CCOC(=O)c1ccccc1N=N/C(C(C)=O)=C(/C)O	28%	28µM*	0%	-5%	i	i
COc1ccc(N(C(=O)c2cc(OC)c(OC)c(OC)c2)S(=O)(=O)c2ccc(C)cc2)cc1	-24%	-10%	.	.	32µM*	i
Fc1ccc(Sc2nc(-c3ccccc3)nnc2C(F)(F)F)cc1	16%	-1%	1%	-1%	i	i
CCOC(=O)c1cnc(N2CCN(c3cccc(C)c3C)CC2)c2ccccc12	9%	-20%	.	.	i	i
O=c1c2cc3c(cc2nc2sc(Nc4ccc(F)c(Cl)c4)nn12)OCO3	-5%	-3%	.	.	i	i
COc1cc2nc(N3CCCCC3)nc(NC3CCN(C)CC3)c2cc1OC	.	4%	.	-1%	.	.
COc1ccc2[nH]c(=O)c(CN(C(=O)NC3CCCCC3)C3CCCC3)cc2c1	0%	34%	1%	0%	i	i
Cc1ccc(CN2C(=O)C(O)(CC(=O)c3ccc(C)cc3)c3ccccc32)cc1 (centres undefined)	6%	0%	.	.	i	?
N/C(=N\OC(=O)CCCOc1ccc(Cl)cc1Cl)c1ccccn1	14µM*	-1%	0%	2%	i	i
C[C@@H]1[C@H](c2ccccc2)OCCS(=O)(=O)N1Cc1cccc(C(F)(F)F)c1	.	-1%	.	.	.	.
COc1cc(OC)c(NC(=O)C(C)n2nc(-c3ccc(C)c(C)c3)ccc2=O)cc1Cl (centres undefined)	13µM*	-1%	.	.	?	i
CC(C)c1ccc(NC(=O)CS(=O)(=O)c2cccc3nsnc23)cc1	25µM*	1%	.	?	i	i
CCOc1ccc(CNC(=O)c2cnc3sc(N4CCOCC4)nn3c2=O)cc1	11%	13%	.	.	i	i
CC(C)CCNC(=O)c1cnc2sc(N3CCCCCC3)nn2c1=O	21%	13µM*	.	.	i	i
Cc1cc(C)c2oc(-c3cccc(NC(=O)COc4ccc([N+](=O)[O-])cc4)c3)nc2c1	15%	1%	.	.	i	i
CCCCCCN(CCCCCC)c1ccc(/C=C/c2ccnc3ccccc23)cc1	.	-1%	.	-3%	.	.
CCCNC(=O)c1csc(Nc2cccc3ccccc23)n1	32µM*	-10%	-6%	-34%	i	i
OC(COc1ccc(Cl)cc1)CN1C2=NCCCN2c2ccccc21 (centres undefined)	5%	22µM*	-1%	6%	i	i
O=c1[nH]ncc(N2CCN(C(c3ccccc3)c3ccccc3)CC2)c1Cl	15%	28µM*	-7%	8%	i	i
CCOc1ccc(/C=C/c2nc(C#N)c(NCc3ccc(OC)cc3)o2)cc1	9%	4%	.	.	i	i

High-throughput results (PubChem BioAssay)
